Measured values taken from the supplement of paper PMC8728848.
This excerpt belongs to a sample that is enriched for the strongest signals.

B1: Siglec 6 (Homo sapiens), O43699 (protein)
chain: MLPLLLPLLWAGALAQERRFQLEGPESLTVQEGLCVLVPCRLPTTLPASYYGYGYWFLEGADVPVATNDPDEEVQEETRGRFHLLWDPRRKNCSLSIRDARRRDNAAYFFRLKSKWMKYGYTSSKLSVRVMALTHRPNISIPGTLESGHPSNLTCSVPWVCEQGTPPIFSWMSAAPTSLGPRTTQSSVLTITPRPQDHSTNLTCQVTFPGAGVTMERTIQLNVSYAPQKVAISIFQGNSAAFKILQNTSSLPVLEGQALRLLCDADGNPPAHLSWFQGFPALNATPISNTGVLELPQVGSAEEGDFTCRAQHPLGSLQISLSLFVHWKPEGRAGGVLGAVWGASITTLVFLCVCFIFRVKTRRKKAAQPVQNTDDVNPVMVSGSRGHQHQFQTGIVSDHPAEAGPISEDEQELHYAVLHFHKVQPQEPKVTDTEYSEIKIHK
B2: 7WC (Trifolium repens) (protein)
chain: MGTITSYAVVFDAGSTGSRVHVYHFDQNLDLLHIGKDVEFYNKIQPGLSAYADNPEQAAKSLIPLLEQAENVVPEDFHSKTPIRLGATAGLRLLDGDASERILQAVRDMLNNKSTFNVQPDAVSIIDGTQEGSYLWVTINYVLGNLGKRFTNTVGVIDLGGGSVQMAYAVSKKTARNAPKVTDGEDPYIKKIVLKGKPYDLYVHSYLHFGREASRAEILKVTHGSASPCILAGFDGIYTYSGEEFKASAPTSGANFDKCKKIIQKALKLDYPCPYQNCTFGGIWNGGGGSGQKKLFAASSFFYLPQDVGMVDPNKSNLKLRPVDLENKAKIVCTLNVEDVKSAYPLLEKFNIVPYACMDLIYQYELLVDGFGLDPLQEITAGEKIEYQEALVDAAWALGNAVEAVLLLPKFERLMYFVVEHHHHHH

Tests used:
Test in all cases: glycan array binding signal (z-score within array); higher = stronger binding
Conditions in all cases: glycan notation: IUPAC condensed, linker removed
[1] = target: Fuc(a1-2)Gal(b1-4)[Fuc(a1-3)]GlcNAc
Procedure, shortened: (§1)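 The binding signal is a Z-score computed within each array and averaged over linkers. Arrays of the same protein sequence at different concentrations or buffers were also averaged together. Data originate from 3228 arrays in the Consortium for Functional Glycomics database, kept only where the protein sequence was available.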

[2] = target: Fuc(a1-2)[Gal(a1-4)]Gal(b1-4)GalNAc
Procedure, shortened: as §1

[3] = target: Gal(a1-2)Gal
Procedure, shortened: as §1

[4] = target: Gal(a1-3)Gal(b1-3)GlcNAc
Procedure, shortened: as §1

[5] = target: Gal(a1-4)GlcNAc
Procedure, shortened: as §1

[6] = target: Gal(b1-3)[Neu5Ac(a2-6)]GlcNAc
Procedure, shortened: as §1

[7] = target: Gal(b1-4)GlcNAc(b1-2)Man(a1-3)[Gal(b1-4)GlcNAc(b1-2)Man(a1-6)]Man(b1-4)GlcNAc(b1-4)GlcNAc
Procedure, shortened: as §1

[8] = target: Gal(b1-4)GlcNAc(b1-6)[Gal(b1-3)]GalNAc
Procedure, shortened: as §1

[9] = target: Gal3S(b1-4)GlcNAc6S
Procedure, shortened: as §1

[10] = target: Gal3S6S(b1-4)GlcNAc
Procedure, shortened: as §1

[11] = target: Gal3S6S(b1-4)GlcNAc6S
Procedure, shortened: as §1

[12] = target: Gal4S6S(b1-4)GlcNAc
Procedure, shortened: as §1

[13] = target: Gal6S(b1-4)Glc
Procedure, shortened: as §1

[14] = target: Man(a1-2)Man(a1-3)[Man(a1-6)]Man(a1-6)[Man(a1-2)Man(a1-3)]Man(b1-4)GlcNAc(b1-4)GlcNAc
Procedure, shortened: as §1

[15] = target: Neu5Ac(a2-3)Gal(b1-3)[Fuc(a1-4)]GlcNAc
Procedure, shortened: as §1

[16] = target: Neu5Ac(a2-3)Gal(b1-4)Glc
Procedure, shortened: as §1

[17] = target: Neu5Ac(a2-6)Gal(b1-4)GlcNAc(b1-3)Gal(b1-4)GlcNAc
Procedure, shortened: as §1

[18] = target: Neu5Ac(a2-8)Neu5Ac(a2-3)Gal(b1-4)Glc
Procedure, shortened: as §1

[19] = target: Neu5Ac9Ac(a2-6)Gal(b1-4)GlcNAc
Procedure, shortened: as §1

[20] = target: Neu5Gc(a2-3)Gal(b1-3)GlcNAc
Procedure, shortened: as §1

[21] = target: Fuc(a1-2)Gal(b1-4)[Fuc(a1-3)]GalNAc(b1-3)Gal(b1-4)[Fuc(a1-3)]GlcNAc
Procedure, shortened: as §1

[22] = target: Gal(a1-3)Gal(b1-3)Glc
Procedure, shortened: as §1

[23] = target: Gal(b1-3)[Neu5Ac(a2-6)]GalNAc
Procedure, shortened: as §1

[24] = target: Gal(b1-4)GlcNAc(b1-3)Gal(b1-4)Glc
Procedure, shortened: as §1

[25] = target: Gal4S(b1-4)GlcNAc
Procedure, shortened: as §1

[26] = target: Glc(a1-4)Glc
Procedure, shortened: as §1

[27] = target: GlcNAc(b1-3)Gal(b1-4)GlcNAc(b1-3)Gal(b1-4)GlcNAc
Procedure, shortened: as §1

[28] = target: GlcNAc(b1-3)[GlcNAc(b1-6)]GlcNAc
Procedure, shortened: as §1

[29] = target: Man(a1-2)Man(a1-2)Man(a1-6)[Man(a1-3)]Man
Procedure, shortened: as §1

[30] = target: Man(a1-2)Man(a1-3)Man
Procedure, shortened: as §1

[31] = target: Neu5Ac(a2-3)Gal(b1-3)[Fuc(a1-4)]GlcNAc(b1-3)Gal(b1-4)[Fuc(a1-3)]GlcNAc
Procedure, shortened: as §1

[32] = target: Neu5Ac(a2-3)Gal(b1-4)GlcNAc6S
Procedure, shortened: as §1

[33] = target: Neu5Ac(a2-3)Gal(b1-4)[Fuc(a1-3)]GlcNAc(b1-3)Gal(b1-4)[Fuc(a1-3)]GlcNAc(b1-3)Gal(b1-4)[Fuc(a1-3)]GlcNAc
Procedure, shortened: as §1

[34] = target: Neu5Ac(a2-6)GalNAc
Procedure, shortened: as §1

Binder	glycan array binding signal (z-score) [1]	glycan array binding signal (z-score) [2]	glycan array binding signal (z-score) [3]	glycan array binding signal (z-score) [4]	glycan array binding signal (z-score) [5]	glycan array binding signal (z-score) [6]	glycan array binding signal (z-score) [7]	glycan array binding signal (z-score) [8]	glycan array binding signal (z-score) [9]	glycan array binding signal (z-score) [10]	glycan array binding signal (z-score) [11]	glycan array binding signal (z-score) [12]	glycan array binding signal (z-score) [13]	glycan array binding signal (z-score) [14]	glycan array binding signal (z-score) [15]	glycan array binding signal (z-score) [16]	glycan array binding signal (z-score) [17]	glycan array binding signal (z-score) [18]	glycan array binding signal (z-score) [19]	glycan array binding signal (z-score) [20]	glycan array binding signal (z-score) [21]	glycan array binding signal (z-score) [22]	glycan array binding signal (z-score) [23]	glycan array binding signal (z-score) [24]	glycan array binding signal (z-score) [25]	glycan array binding signal (z-score) [26]	glycan array binding signal (z-score) [27]	glycan array binding signal (z-score) [28]	glycan array binding signal (z-score) [29]	glycan array binding signal (z-score) [30]	glycan array binding signal (z-score) [31]	glycan array binding signal (z-score) [32]	glycan array binding signal (z-score) [33]	glycan array binding signal (z-score) [34]
B1	-0.259	1.21	-0.328	-0.366	-0.074	-0.381	-0.29	-0.521	3.66	5.12	6.44	3	0.086	-0.209	-0.566	-0.332	-0.476	-0.16	-0.211	-0.386														
B2	-0.391																		-0.491		-0.347	-0.298	-0.464	-0.215	-0.335	2.65	-0.327	0.685	9.79	-0.261	4.17	-0.474	2.57	-0.153
